{
  "source": "the supplement of paper PMC7858590",
  "data": [
    {"test_system": "human monocyte-derived macrophages (polarized)", "assay": "cell shape (eccentricity) Z-score vs DMSO control; higher = more elongated, M2-like morphology", "details": "5 µM; 24 h; macrophage state: M1-polarized (IFNg + TNFa), cytokines present during treatment", "experimental": "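Primary-screen hits were rescreened on polarized hMDMs with the differentiating cytokines (IL-4 + IL-13 or IFNg + TNFa) kept in the medium during treatment with compound at 5 uM for 24 h. The eccentricity Z-score vs DMSO wells is averaged over experiments.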", "values": [
      {"compound": "CCCCCCCCCCC(C)(C)C(=O)Nc1c(OC)cc(OC)cc1OC", "cell shape (Z-score)": -3.18},
      {"compound": "COc1nccnc1NS(=O)(=O)c1ccc(NC(=O)/C=C/c2ccc([N+](=O)[O-])s2)cc1", "cell shape (Z-score)": -4.64},
      {"compound": "CCN(CC)CCOc1ccc2c(c1)C(=O)c1cc(OCCN(CC)CC)ccc1-2", "cell shape (Z-score)": -4.84},
      {"compound": "Cc1nc(Nc2ncc(C(=O)Nc3c(C)cccc3Cl)s2)cc(N2CCN(CCO)CC2)n1", "cell shape (Z-score)": 19.8},
      {"compound": "O=c1cc(-c2ccccc2F)[nH]c2cc3c(cc12)OCO3", "cell shape (Z-score)": 0.5},
      {"compound": "C[C@@H]1O[C@@H](Oc2cc(O)c3c(=O)c(O[C@@H]4O[C@@H](C)[C@H](O[C@@H]5O[C@@H](C)[C@H](O)[C@@H](O)[C@H]5O)[C@@H](O)[C@H]4O)c(-c4ccc(O)cc4)oc3c2)[C@H](O)[C@H](O)[C@H]1O", "cell shape (Z-score)": 5.9},
      {"compound": "Cn1cncc1[C@@](N)(c1ccc(Cl)cc1)c1ccc2c(c1)c(-c1cccc(Cl)c1)cc(=O)n2C", "cell shape (Z-score)": -0.763},
      {"compound": "OC[C@H](Cc1ccccc1)Nc1nc(Oc2ccc3c(c2)CCC3)nc2c1ncn2Cc1ccc(-c2ccccc2)cc1", "cell shape (Z-score)": 7.52},
      {"compound": "Cn1c2ccccc2c2c3c(c4c5ccccc5n(CCC#N)c4c21)CNC3=O", "cell shape (Z-score)": 4.83}
    ]}
  ]
}
